The list is not random: actives were taken first. Their share in the collection is about 2.8%.
PI5P4Ka inh: PI5P4K alpha (human) kinase inhibition | max response, % | PI5P4Kalpha enzyme, ADP-Glo luminescence, 60 min; active compounds read low | 330,000 compounds, 1.2% hits | P48426; active = max response of -50% or lower; inconclusive = between -30% and -50%; inactive = -30% or higher; also: value at the top dose of about 77 µM
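ADP-Glo luminescence end-point read after a 60 min room-temperature kinase reaction of PI5P4Kalpha plus substrate, initiated with ATP at 5 microM final. Buffer: 0.038 M HEPES pH 7.4, EGTA, 0.1% CHAPS, 5% DMSO.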
POLH inh: blocks human DNA polymerase eta activity; recombinant Pol eta, fluorescent DNA replication assay; Potency, µM (series often up to 114 µM), most hits filed as inhibitors; 390,000 compounds, 1.2% hits; AID 588591; Q9Y253
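Fluorescent replication assay: 50 nM final substrate added after a 15 min room-temperature compound preincubation with 10 nM enzyme. Signal taken at 0 min and again at 10 min.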
WRN inhibitor: blocks human WRN helicase. Q14191. WRN helicase unwinding, fluorescent forked duplex, kinetic. Potency, µM (titrated, usually from 114 µM), usual class: inhibitors. 360,000 compounds, 0.46% hits; also: nearly all actives have a fitted effect of over 55% in size
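WRN at 20 nM final preincubated with compound 15 min at room temperature; reaction started with 100 nM fluorophore/quencher forked duplex oligonucleotide and 2 mM ATP final. Unwinding followed kinetically by red fluorescence (ex 525, em 598 nm).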
POLB inh: inhibitors of human DNA polymerase beta; P06746; Pol beta primer extension/strand displacement, fluorescence kinetic; Potency, µM (top dose mostly 114 µM), actives largely listed as inhibitors; 340,000 compounds, 1.3% hits; AID 485314
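Human Pol beta at 10 nM; strand-displacement substrate 50 nM final. Compound exposure 15 min at room temperature before start, reaction 10 min at room temperature.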
Pol kappa inh: DNA polymerase kappa (human) inhibition; Q9UBT6; purified Pol kappa, fluorescent DNA synthesis assay, 10 min; Potency, µM (highest dose often 107 µM), actives largely listed as inhibitors; 400,000 compounds, 0.53% hits; AID 588579
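Fluorescent qHTS in 1536-well format: enzyme (10 nM) and compound sat 15 min at room temperature before 50 nM substrate (final) was added. Signal taken at 0 and 10 min; no-enzyme buffer wells were negative controls.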
Pol iota inh: inhibitors of human DNA polymerase iota; Q9UNA4; Pol iota fluorescent replication assay, 10 min; Potency, µM (top dose mostly 115 µM), actives largely listed as inhibitors; 390,000 compounds, 1% hits; AID 588590
Target sequence (Q9UNA4 whole entry, looked up): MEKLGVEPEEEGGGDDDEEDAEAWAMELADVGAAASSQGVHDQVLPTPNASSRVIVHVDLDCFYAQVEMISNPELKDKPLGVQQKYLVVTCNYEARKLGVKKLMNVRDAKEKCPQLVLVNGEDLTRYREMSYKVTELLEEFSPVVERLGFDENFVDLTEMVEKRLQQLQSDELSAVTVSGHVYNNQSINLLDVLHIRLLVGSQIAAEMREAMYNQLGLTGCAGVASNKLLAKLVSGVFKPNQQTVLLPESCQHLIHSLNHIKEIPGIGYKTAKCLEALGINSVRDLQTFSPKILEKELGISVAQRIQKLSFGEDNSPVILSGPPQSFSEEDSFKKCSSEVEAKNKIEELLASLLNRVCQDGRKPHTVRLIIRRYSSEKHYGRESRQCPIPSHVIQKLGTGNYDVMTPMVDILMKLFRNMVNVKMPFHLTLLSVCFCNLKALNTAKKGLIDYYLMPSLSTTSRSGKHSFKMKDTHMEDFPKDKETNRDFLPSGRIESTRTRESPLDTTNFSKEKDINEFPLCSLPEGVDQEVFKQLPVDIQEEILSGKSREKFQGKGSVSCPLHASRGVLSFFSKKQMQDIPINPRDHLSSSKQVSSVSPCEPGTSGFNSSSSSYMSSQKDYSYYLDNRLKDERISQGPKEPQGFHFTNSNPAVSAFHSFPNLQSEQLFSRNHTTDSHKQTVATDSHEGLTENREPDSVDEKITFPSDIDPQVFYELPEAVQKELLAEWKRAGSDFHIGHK
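Fluorescent replication assay read twice, at 0 min and 10 min after adding 50 nM (final) substrate. Enzyme (10 nM) and compounds were first incubated 15 min at room temperature; enzyme-free buffer wells were negative controls.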
ADP-Glo counter: counter-screen for PI5P4K inhibitors: ADP-Glo detection interference, no enzyme; shares compounds with PI5P4Ka inh; ADP-Glo detection counter-screen, luciferase luminescence, no enzyme; Potency, µM (series often up to 76.9 µM), hits mostly inhibitors; 1,100 tested, under 10 active; AID 743285
Numbers stand for hits; i = inactive; ? = inconclusive; nt = not tested or not shown; ! = a repeat was not active; [ ] = dose if it differs, or a comment. Unless noted, calls follow the shape of the dose curve; as a rule, active = well fitted curve in the direction sought with a large enough effect; inconclusive = small, poorly fitted or top-dose-only effect, or another doubt; inactive = no such curve, though single readings can be large; an effect the other way counts as inactive or inconclusive.

SMILES	PI5P4Ka inh	POLH inh	WRN inhibitor	POLB inh	Pol kappa inh	Pol iota inh	ADP-Glo counter
CCC(CC)C(=O)Nc1cccc(C(=O)Nc2ccc(S(=O)(=O)Nc3ccc(C)cc3)cc2)c1	nt	i	i	i	i	i	nt
Cc1nc(Nc2nc3ccccc3o2)nc2c1CCC2	i	i	i	i	i	i	nt
N#CC1=C2SCN(c3ccccc3)CN2C(=O)CC1c1c(Cl)cccc1Cl (stereo not drawn)	-75	i	i	i	i	89µM!	i
COc1ccc(-c2cc(=O)oc3cc(OC(=O)C4CCCCC4)c(Cl)cc23)cc1	-55	i	i	i	i	i	i
COc1ccc(Cl)cc1NC(=O)CSc1nc2sccc2c(=O)[nH]1	-53.5	i	i	56.2µM	i	i	i
CCCCC1=CC2=C(c3ccco3)C(=O)C(C)(OC(=O)c3ccc(OC)cc3)C(=O)C2=CN1Cc1ccccc1 (stereo not drawn)	-71.5	50.1µM	i	44.7µM	i	?	i
CC(C)(C)c1csc(NC(=O)c2ccncc2)n1	i	?	i	i	i	i	nt
O=C(Nc1cccc(F)c1)C1CCN(c2nc3ccccc3nc2C(F)(F)F)CC1	nt	i	nt	i	i	i	nt
O=C(CCn1nnc2ccccc21)Nc1nnc(Cc2ccccc2)s1	-52.6	?	i	?	i	?	i
CCc1nc2ccc(C(=O)NCCCN3CCCC3=O)cn2c1N(CC)Cc1cccc(Br)c1	i	nt	i	nt	nt	nt	nt
Cc1nc(CS(=O)(=O)c2ccccc2)cc(N2CCOCC2)n1	-56.8	i	?	i	i	i	i
COc1ccc(N2CSC3=C(C#N)C(c4ccc(OC)c(OC)c4)CC(=O)N3C2)c(OC)c1 (stereo not drawn)	-53	i	i	i	i	?	i
CN1CCN(/C=C2\SC(=S)NC2=O)CC1	i	i	i	i	i	i	nt
Cc1ccccc1OCC(=O)NNC(=O)Cc1ccc(S(=O)(=O)N2CCOCC2)s1	i	i	i	nt	i	i	nt
CCOCCOC(=O)c1ccc(NC(=O)c2cc3ccccc3o2)cc1	i	i	i	nt	i	i	nt
C=Cc1ccc(CSc2nc(-c3ccccc3C)nc3c2Cc2c(CO)cnc(C)c2O3)cc1	nt	i	nt	i	i	i	nt
C[C@H]1CN([C@@H](C)CO)C(=O)CCCn2nncc2CO[C@H]1CN(C)S(=O)(=O)c1cccs1	i	i	i	nt	nt	nt	nt
Cc1ccc(C)c(NC(=O)Cn2c(=O)n(Cc3ccc4c(c3)OCO4)c(=O)c3oc4ccccc4c32)c1	nt	i	nt	i	i	i	nt
CCN(CC(=O)N1CCC(C(N)=O)CC1)S(=O)(=O)c1cc(Cl)ccc1Cl	-52	i	i	nt	i	i	i
Cn1ncc(S(=O)(=O)Cc2ccccc2)c(Br)c1=O	nt	nt	nt	nt	i	nt	nt
Oc1ccc(Br)cc1C=Nc1ccc2c3c(cccc13)CC2	i	i	i	i	i	i	nt
CCOc1cc(-c2nc3c(c(CC)nn3-c3ccccc3)c3cc(OC)c(OC)cc23)ccc1O	nt	i	nt	i	i	i	nt
O=C(NC1CCCC1)C(c1ccncc1)N(C(=O)c1csnn1)c1ccccc1F (stereo not drawn)	-52	i	i	i	i	i	i
O=C(CSc1nc(O)cc(=O)n1-c1ccccc1)Nc1nc2ccccc2s1	-66	i	?	?	?	11µM	i
CCCn1c(=O)c2[nH]c(-c3ccc(S(=O)(=O)O)cc3)nc2n(CCC)c1=O	-82	i	i	i	i	i	i
SMILES	PI5P4Ka inh	POLH inh	WRN inhibitor	POLB inh	Pol kappa inh	Pol iota inh	ADP-Glo counter
Oc1ccc(Cl)cc1C1=Nc2ccccc2N=C(c2cccc(Br)c2)C1	nt	i	nt	i	i	?	nt
CS(=O)(=O)c1sc2nc(-c3cccs3)cc(-c3ccccc3)c2c1N	-52	i	i	?	i	?	i
O=S(=O)(c1ccc(F)cc1)N1CCN(c2nc(-c3cccs3)nc3cc(Cl)ccc23)CC1	nt	nt	nt	nt	i	i	nt
CCCS(=O)(=O)NC(=O)C1(C)CCN(C(=O)c2ccccc2OC)C1 (stereo not drawn)	i	nt	i	nt	nt	nt	nt
CN(C)C1C(=O)C(C(N)=O)=C(O)[C@@]2(O)C(=O)C3=C(O)c4c(O)ccc(Cl)c4C(O)[C@H]3C[C@@H]12 (stereo partly drawn)	nt	nt	nt	nt	i	nt	nt
Cc1csc(NC(=O)C2COc3ccccc3O2)n1 (stereo not drawn)	i	i	i	i	i	i	nt
Cc1cc(C)c2c(N)c(C(=O)Nc3c(C)n(C)n(-c4ccccc4)c3=O)sc2n1	i	i	i	i	i	i	i
O=C(COc1ccc(F)c(Cl)c1)N1CCCCCCC1	i	i	i	i	i	i	nt
CCN1CCN(Cc2ccc(NC(=O)c3ccc(C)c(NC(=O)c4cc(-c5ccc(Br)cc5)n[nH]4)c3)cc2C(F)(F)F)CC1	-57	i	i	i	i	i	i
CCN1C(=O)N[C@@H](c2cccs2)C(C(C)=O)=C1C	i	i	i	i	i	i	nt
CCCCCC(=O)N/N=C/c1ccc([N+](=O)[O-])o1	nt	i	i	i	i	i	nt
CCCC(=O)Nc1ccc2c(c1)nc(CCN1CCC(C)CC1)n2C	i	i	i	nt	nt	nt	nt
CCOC(=O)c1c(NC(=O)c2cc(OC)c(OC)c(OC)c2)sc2c1CCCC2	nt	i	nt	i	i	i	nt
O=C(CC[C@H]1O[C@@H](n2cnc3c(NC(=O)c4ccccc4)ncnc32)[C@H](O)[C@@H]1O)NCc1nc2ccccc2[nH]1	i	nt	i	nt	nt	nt	nt
O=C(COC(=O)CCc1nc2ccccc2c(=O)[nH]1)Nc1ccc(Cl)cn1	-55.3	i	i	i	i	i	i
O=C(OCc1nnc(-c2ccccc2)o1)c1ccc2ccccc2n1	-66	i	i	i	i	i	i
O=C(NCCCN1CCCC1=O)C(=O)NCC1OCCCN1S(=O)(=O)c1ccccc1 (stereo not drawn)	i	i	i	nt	nt	nt	nt
COCCCNC(=O)CSc1nc2c(sc3ccccc32)c(=O)n1CCc1ccc(OC)c(OC)c1	nt	i	nt	i	i	i	nt
O=C(Oc1cc2oc(=O)cc(-c3ccccc3)c2cc1Cl)C1CCCCC1	-88.0	i	i	i	i	i	i
CCCOc1ccccc1/C=C1\SC(N)=NC1=O	i	i	i	i	i	i	nt
CN(C)c1ccc(/C=C2\CCc3ccccc32)cc1	nt	nt	nt	nt	i	i	nt
COC(=O)[C@]12CCCCC=C1N(CCC1=CCCCC1)C(=O)[C@H](CC(=O)NCCC(C)C)C2	i	nt	i	nt	nt	nt	nt
C=CCN(CC=C)c1ccc(/C=C/c2ccnc3ccccc23)cc1	nt	nt	nt	nt	i	i	nt
NC(Cc1ccc(C(F)(F)F)cc1)c1csc(NC(=O)Nc2ccccc2Oc2ccccc2)n1 (stereo not drawn)	-50	nt	i	nt	nt	nt	i
O=C(NCC1CCCCC1)c1cccc([N+](=O)[O-])c1	-62	i	i	i	i	i	i
COc1cc(C(=O)Nc2scc(-c3ccccc3)c2C(=O)O)cc(OC)c1OC	-71	i	i	i	i	i	i
CC(C)Oc1cccc(C(=O)N/N=C/c2ccoc2)c1	i	i	i	i	i	i	nt
O=C(N/N=C\c1ccncc1)c1ccc(Br)s1	i	i	i	i	i	i	nt
Cc1ccn2c(NC3CCCC3)c(-c3cccs3)nc2c1	-65.5	i	i	i	i	i	i

Assay outcomes deposited in PubChem by National Center for Advancing Translational Sciences (NCATS).
